Source: PubChem (several laboratories)
Most compounds without a hit are left out; they make up all but 3.9% or so of the library.
UBC9 SUMO inh – SUMOylation inhibition. AID 2006. P63279. HTRF SUMOylation assay, SAE1/SAE2 + UBC9, in vitro. 290,000 compounds, 0.36% hits. inhibition, % at 35 µM; in the data active means inhibition above about 50%, passing the limit was not always enough; inconclusive means no clear call, values can overlap the other calls
H9c2 protect – modulators protecting cardiomyocytes from myocardial damage; H9c2 cardiomyocytes, H2O2 injury protection, ATPLite, 2 h; protection from H2O2 cell death, % at 20 µM; 360,000 compounds, 0.63% hits;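 active means compounds giving at least 50% protection of heart cells from peroxide-induced death in the single-dose screen, raw or plate-pattern-corrected value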;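 further: 0% = DMSO wells with peroxide and 100% = DMSO wells without peroxide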
ALR H2O2 inh – blocks human ALR sulfhydryl oxidase activity; P55789; purified ALR, DTT oxidation, H2O2 HRP-luminol luminescence; inhibition, % (concentration not given with the values); 290,000 compounds, 3.8% hits; AID 485317;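 active means mean replicate inhibition above about 79%, with every replicate also reaching it, limit read from the data; inconclusive means only one of the two criteria met; inactive means mean below limit and not every replicate reaching it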
Target sequence (P55789 whole entry, looked up): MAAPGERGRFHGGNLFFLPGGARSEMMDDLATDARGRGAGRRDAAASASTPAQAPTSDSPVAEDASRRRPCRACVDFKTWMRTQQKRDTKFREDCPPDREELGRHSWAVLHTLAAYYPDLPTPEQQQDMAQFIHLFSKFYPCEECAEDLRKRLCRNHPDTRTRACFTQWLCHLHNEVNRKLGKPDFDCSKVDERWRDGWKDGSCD
NTR1 agonist – agonists of human neurotensin receptor NTR1; activation, % at 20 µM; P30989; 330,000 compounds, 0.17% hits; NTR1-U2OS beta-arrestin-GFP spot imaging, agonist mode;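 active means activation at or above 40% of the spot to cytoplasm intensity ratio, with at least 20 cells analyzed; inconclusive means wells under 20 cells, flagged as cytotoxic or low count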;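 further: 0% = DMSO without peptide and 100% = 100 nM NTR1 peptide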
Target sequence (P30989 whole entry, looked up): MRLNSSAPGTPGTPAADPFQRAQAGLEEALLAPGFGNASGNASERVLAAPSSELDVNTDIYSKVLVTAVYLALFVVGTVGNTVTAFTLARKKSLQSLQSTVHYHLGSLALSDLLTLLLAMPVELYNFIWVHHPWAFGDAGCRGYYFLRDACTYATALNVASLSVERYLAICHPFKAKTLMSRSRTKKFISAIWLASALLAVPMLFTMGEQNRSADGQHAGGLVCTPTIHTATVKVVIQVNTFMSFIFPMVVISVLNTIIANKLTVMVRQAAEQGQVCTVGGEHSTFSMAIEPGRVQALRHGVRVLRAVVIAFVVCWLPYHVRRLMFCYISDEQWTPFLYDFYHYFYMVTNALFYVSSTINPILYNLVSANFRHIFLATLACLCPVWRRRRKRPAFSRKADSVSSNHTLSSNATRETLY
* marks the source's active call; other numbers are inactive results; ! = a repeat was not active.

Screening O=C(Cc1ccc2c(c1)OCCO2)Nc1ccc(Cl)c(S(=O)(=O)N2CCOCC2)c1 returned H9c2 protect -10 and NTR1 agonist -1.
Screening CCOC(=O)N1CCN(C(=O)CCCn2c(=S)[nH]c3ccsc3c2=O)CC1 returned UBC9 SUMO inh -4, H9c2 protect 3, ALR H2O2 inh 95* and NTR1 agonist 0.
Screening Cc1ccc(NC(=S)Nc2cccc3cnccc23)cc1 returned UBC9 SUMO inh 100*, H9c2 protect -8, ALR H2O2 inh -8 and NTR1 agonist 0.
Screening CCOc1ccc(CCNC(=O)CS(=O)Cc2nc(-c3ccc(OC)c(OC)c3)oc2C)cc1OCC (stereo not given) returned UBC9 SUMO inh 3, H9c2 protect 0, ALR H2O2 inh 99* and NTR1 agonist 1.
N#CC1=C(N)SC2(CCCCC2)SC1c1ccccc1 (stereo not given) was read as UBC9 SUMO inh -14, H9c2 protect 5, ALR H2O2 inh 94* and NTR1 agonist -1.
`CC(=O)NC(C)c1cc(Cl)c2cccnc2c1O` (stereo not given) gave H9c2 protect 58*, ALR H2O2 inh 2 and NTR1 agonist 8.
Screening Cc1cc2ccccn2c1C(=O)c1ccc(Cl)c([N+](=O)[O-])c1 returned UBC9 SUMO inh 6, H9c2 protect -13, ALR H2O2 inh 10 and NTR1 agonist 2.
Screening COCCn1c(SCC(=O)Nc2cc(C)on2)nc2c(c1=O)SC(C)C2 (stereo not given) returned UBC9 SUMO inh 27, H9c2 protect -1 and NTR1 agonist -1.
Screening COc1cccc(-c2nc(CS(=O)(=O)CC(=O)NCCc3ccc(OC)cc3OC)c(C)o2)c1 returned UBC9 SUMO inh 10, H9c2 protect -2, ALR H2O2 inh 59 and NTR1 agonist 1.
Screening CN1C(C(=O)Nc2ccc(F)cc2F)=CC(c2cccs2)=NS1(=O)=O returned UBC9 SUMO inh 14, H9c2 protect 2, ALR H2O2 inh -7 and NTR1 agonist 1.
Screening COc1cccc(C(=O)CSc2nccn2C)c1 returned UBC9 SUMO inh -1, H9c2 protect 10, ALR H2O2 inh 15 and NTR1 agonist -1.
`Cc1cccc(-n2cc(-c3ccccc3)[nH]c2=S)c1` gave UBC9 SUMO inh -3, H9c2 protect -11, ALR H2O2 inh 77* and NTR1 agonist 0.
CCN(CC(=O)Nc1cccc(OC)c1)c1ncnc2sc(C)c(C)c12 was read as UBC9 SUMO inh 9, H9c2 protect -13, ALR H2O2 inh 87* and NTR1 agonist 2.
Cc1cc(C(=O)OCC(=O)NC(C)C)c2ccccc2n1 was read as UBC9 SUMO inh 34, H9c2 protect 4, ALR H2O2 inh 5 and NTR1 agonist 1.
Screening O=S(=O)(c1ccc(NC(=S)Nc2ccccc2)cc1)N1CCOCC1 returned UBC9 SUMO inh 6, H9c2 protect 0, ALR H2O2 inh 3 and NTR1 agonist 1.
Cc1csc(NC(=O)CCCSc2nc3ccccc3s2)n1 was read as UBC9 SUMO inh 17, H9c2 protect 5, ALR H2O2 inh -4 and NTR1 agonist 4.
Screening COc1ccc(OC)c2c1C(=O)c1ccccc1C2=O returned UBC9 SUMO inh 50* and NTR1 agonist -2.
For O=C(N/N=C/c1ccc(O)cc1)Nc1cccc2nsnc12 the results were UBC9 SUMO inh 19, H9c2 protect 58*, ALR H2O2 inh 41 and NTR1 agonist 11.
O=C(CSc1nnc(CNC(=O)c2cccs2)o1)Nc1ccccc1 was read as UBC9 SUMO inh 15, H9c2 protect -3, ALR H2O2 inh -7 and NTR1 agonist -1.
CCNC(=O)Oc1ccc[nH]c1=O was read as UBC9 SUMO inh 88*, H9c2 protect 3, ALR H2O2 inh -106 and NTR1 agonist -1.
For CC1=C(c2ccccc2)[N+](=O)C2(CCCC2)N1[O-] the results were UBC9 SUMO inh 10, H9c2 protect 5, ALR H2O2 inh -1 and NTR1 agonist -1.
For CCN(CC)c1ccc(-n2c(O)c(C=C3N=c4ccccc4=N3)sc2=S)cc1 the results were UBC9 SUMO inh -11, H9c2 protect 4, ALR H2O2 inh -11 and NTR1 agonist 4.
`CCCCNC(=O)C1(C)CCN1C(=O)Cc1ccc(OC)cc1` (stereo not given) gave H9c2 protect 8.
For O=C(CN1C(=O)C2CCCCC2C1=O)Nc1nc(-c2ccc(F)cc2)cs1 (stereo not given) the results were H9c2 protect 38 and NTR1 agonist 0.
`Nc1nonc1-n1nnc(C(=O)N/N=C/c2ccccn2)c1CNc1ccccc1` gave UBC9 SUMO inh -7, H9c2 protect 50*, ALR H2O2 inh 8 and NTR1 agonist -1.
`S=c1[nH]nc(-c2ccccc2)n1C1C=CCCC1` (stereo not given) gave UBC9 SUMO inh 9, H9c2 protect 2, ALR H2O2 inh 66 and NTR1 agonist 0.
`O=C(c1ccco1)N1CCN=C1SCc1cccnc1` gave UBC9 SUMO inh 8, H9c2 protect 4, ALR H2O2 inh 99* and NTR1 agonist -1.
Screening COc1cc(/C=C/C(=O)Nc2ccncc2)cc(OC)c1OC returned UBC9 SUMO inh 33, H9c2 protect 9, ALR H2O2 inh 85* and NTR1 agonist 0.
`COc1cccc(C2C(C(=O)c3cc4cccc(OC)c4o3)=C(O)C(=O)N2c2cc(C)on2)c1OC` (stereo not given) gave UBC9 SUMO inh -9, H9c2 protect 15, ALR H2O2 inh 9 and NTR1 agonist 2.
CCn1cc(CCC(=O)NCc2cccc(OC)c2OC)c2ccccc21 was read as UBC9 SUMO inh 16, H9c2 protect -9, ALR H2O2 inh 3 and NTR1 agonist 1.
CCOC(=O)N1CCN(S(=O)(=O)c2ccc(F)c(C(=O)Nc3cccc(C)c3C)c2)CC1 was read as UBC9 SUMO inh 19, H9c2 protect -6, ALR H2O2 inh -17 and NTR1 agonist 0.
COc1ccc(N2CCN(C3CC(=O)N(Cc4ccccc4)C3=O)CC2)cc1 (stereo not given) was read as UBC9 SUMO inh 8, H9c2 protect 6, ALR H2O2 inh 92* and NTR1 agonist 0.
O=C(COC(=O)c1ccc(F)cc1)Nc1ccccc1N1CCOCC1 was read as UBC9 SUMO inh 8, H9c2 protect 4, ALR H2O2 inh -1 and NTR1 agonist -1.
Screening Cc1c2cc(O)c(=O)cc-2oc2cc(O)c(O)cc12 returned UBC9 SUMO inh 92*!, H9c2 protect -3, ALR H2O2 inh 93* and NTR1 agonist -2.
Screening CCOc1ccc(NCc2cccn2-c2nnc(N3CCC(C(=O)NCCCN4CCCCC4CC)CC3)s2)cc1 (stereo not given) returned UBC9 SUMO inh -1, H9c2 protect -12, ALR H2O2 inh 99* and NTR1 agonist 2.
`COc1cc(/C=C2\SC(=S)N(NS(=O)(=O)c3ccc(C)cc3)C2=O)ccc1O` gave UBC9 SUMO inh 15, H9c2 protect -2, ALR H2O2 inh 99* and NTR1 agonist 3.
`O=C(CSc1ccccc1)Nc1ccc2c(c1)OCCO2` gave UBC9 SUMO inh 6, H9c2 protect -6, ALR H2O2 inh -6 and NTR1 agonist -1.
Screening CNc1ccccc(C(=O)/C=C/c2ccccc2OC)c1=O returned UBC9 SUMO inh 12, H9c2 protect 51*, ALR H2O2 inh 45 and NTR1 agonist 4.
